According to article PMC11006913:
Changes are numbered by the printed parent chain.

Assays:
Assay in all cases: PBM; 200 nM protein, PBS
Conditions in all cases: dsDNA, one strand shown
HOXC10 [1] = molecular target: HOXC10 (Homo sapiens, UniProt Q9NYD6 254-340)
HOXC10 [2] = molecular target: HOXC10 (Homo sapiens, UniProt Q9NYD6 254-340, K271E)
NKX2-6 [3] = molecular target: T1, NKX2-6 (Homo sapiens, UniProt A6NCS4 118-204)
T1 sequence: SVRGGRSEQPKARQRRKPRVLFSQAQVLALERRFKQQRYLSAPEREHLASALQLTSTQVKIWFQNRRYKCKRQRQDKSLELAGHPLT

NKX2-6 [4] = molecular target: T2, NKX2-6 (Homo sapiens, UniProt A6NCS4 118-204, F151L)
T2 sequence: T1 sequence with F34L

HOXD13 [5] = molecular target: HOXD13 (Homo sapiens, UniProt P35453 263-343, T313R)
HOXD13 (Homo sapiens, UniProt P35453 263-343, T313R), sequence (P35453 263-343 T313R): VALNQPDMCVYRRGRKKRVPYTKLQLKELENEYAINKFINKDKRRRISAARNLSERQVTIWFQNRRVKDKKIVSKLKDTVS

HOXC9 = HOXC9 (Homo sapiens, UniProt P31274 178-260, R222W)
HOXC9, sequence (P31274 178-260 R222W): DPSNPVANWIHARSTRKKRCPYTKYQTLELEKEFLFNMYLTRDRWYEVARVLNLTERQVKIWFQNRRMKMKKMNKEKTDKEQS

HOXD13 [6] = molecular target: HOXD13 (Homo sapiens, UniProt P35453 263-343)
HOXD13 (Homo sapiens, UniProt P35453 263-343), sequence (P35453 263-343): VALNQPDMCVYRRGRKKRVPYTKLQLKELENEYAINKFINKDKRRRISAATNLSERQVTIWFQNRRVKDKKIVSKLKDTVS

HOXD13 [7] = molecular target: HOXD13 (Homo sapiens, UniProt P35453 263-343, T313A)
HOXD13 (Homo sapiens, UniProt P35453 263-343, T313A), sequence (P35453 263-343 T313A): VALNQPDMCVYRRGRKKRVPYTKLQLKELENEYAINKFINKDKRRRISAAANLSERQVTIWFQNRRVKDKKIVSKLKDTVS

PITX2 = PITX2 (Homo sapiens, UniProt Q99697 72-157)

HOXC10 (Homo sapiens, UniProt Q9NYD6 254-340), sequence (Q9NYD6 254-340): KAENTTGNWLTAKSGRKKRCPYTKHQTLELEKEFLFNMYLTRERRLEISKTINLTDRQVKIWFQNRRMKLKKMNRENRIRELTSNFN
HOXC10 (Homo sapiens, UniProt Q9NYD6 254-340, K271E), sequence (Q9NYD6 254-340 K271E): as the sequence (Q9NYD6 254-340) above, with K18E counted along it

For ATAACACC, the binding signal (HOXC10 [1]) was 11.1 upbm affinity estimate (log intensity, higher = more binding, comparable within an allelic series) and the binding signal (HOXC10 [2]) was 10.8 upbm affinity estimate (log intensity, higher = more binding, comparable within an allelic series).

CGCTGGGC was tested, and the binding signal (HOXC10 [1]) was 10 upbm affinity estimate (log intensity, higher = more binding, comparable within an allelic series), the binding signal (NKX2-6 [3]) was 9.13 upbm affinity estimate (log intensity, higher = more binding, comparable within an allelic series) and the binding signal (HOXC10 [2]) was 9.98 upbm affinity estimate (log intensity, higher = more binding, comparable within an allelic series). For the same sequence, the binding signal (NKX2-6 [4]) was 9.22 upbm affinity estimate (log intensity, higher = more binding, comparable within an allelic series).

With GCGGTGCC the binding signal (HOXC10 [1]) was 10 upbm affinity estimate (log intensity, higher = more binding, comparable within an allelic series) and the binding signal (HOXC10 [2]) was 10 upbm affinity estimate (log intensity, higher = more binding, comparable within an allelic series).

ATACTATA was tested, and the binding signal (HOXC10 [1]) was 11.1 upbm affinity estimate (log intensity, higher = more binding, comparable within an allelic series) and the binding signal (HOXC10 [2]) was 11 upbm affinity estimate (log intensity, higher = more binding, comparable within an allelic series).

For CGTGAATA, the binding signal (HOXC10 [1]) was 10.7 upbm affinity estimate (log intensity, higher = more binding, comparable within an allelic series) and the binding signal (HOXC10 [2]) was 10.7 upbm affinity estimate (log intensity, higher = more binding, comparable within an allelic series).

AGAAAAAG was tested, and the binding signal (HOXC10 [1]) was 10 upbm affinity estimate (log intensity, higher = more binding, comparable within an allelic series) and the binding signal (HOXC10 [2]) was 10.1 upbm affinity estimate (log intensity, higher = more binding, comparable within an allelic series).

For ATAGATGA, the binding signal (HOXC10 [1]) was 10.8 upbm affinity estimate (log intensity, higher = more binding, comparable within an allelic series) and the binding signal (HOXC10 [2]) was 10.8 upbm affinity estimate (log intensity, higher = more binding, comparable within an allelic series).

For ATAAAAAT, the binding signal (HOXC10 [1]) was 12.2 upbm affinity estimate (log intensity, higher = more binding, comparable within an allelic series), the binding signal (HOXD13 [5]) was 10.7 upbm affinity estimate (log intensity, higher = more binding, comparable within an allelic series) and the binding signal (HOXC10 [2]) was 11.7 upbm affinity estimate (log intensity, higher = more binding, comparable within an allelic series). The binding signal (HOXC9) was 11.2 upbm affinity estimate (log intensity, higher = more binding, comparable within an allelic series).

With CCCGTAAA the binding signal (HOXC10 [1]) was 11.3 upbm affinity estimate (log intensity, higher = more binding, comparable within an allelic series), the binding signal (HOXD13 [5]) was 10.6 upbm affinity estimate (log intensity, higher = more binding, comparable within an allelic series) and the binding signal (HOXD13 [6]) was 11.9 upbm affinity estimate (log intensity, higher = more binding, comparable within an allelic series). For the same sequence, the binding signal (HOXD13 [7]) was 11.6 upbm affinity estimate (log intensity, higher = more binding, comparable within an allelic series).

With GCCTAATA the binding signal (HOXC10 [1]) was 11 upbm affinity estimate (log intensity, higher = more binding, comparable within an allelic series) and the binding signal (HOXC10 [2]) was 10.9 upbm affinity estimate (log intensity, higher = more binding, comparable within an allelic series).

With GCGAGTCC the binding signal (HOXC10 [1]) was 10.1 upbm affinity estimate (log intensity, higher = more binding, comparable within an allelic series) and the binding signal (HOXC10 [2]) was 10.1 upbm affinity estimate (log intensity, higher = more binding, comparable within an allelic series).

For CACTGACG, the binding signal (HOXC10 [1]) was 10 upbm affinity estimate (log intensity, higher = more binding, comparable within an allelic series) and the binding signal (HOXC10 [2]) was 10.1 upbm affinity estimate (log intensity, higher = more binding, comparable within an allelic series).

For CTTAAATA, the binding signal (HOXC10 [1]) was 10.9 upbm affinity estimate (log intensity, higher = more binding, comparable within an allelic series) and the binding signal (HOXC10 [2]) was 10.7 upbm affinity estimate (log intensity, higher = more binding, comparable within an allelic series).

GTCCCGCA was tested, and the binding signal (HOXC10 [1]) was 10.1 upbm affinity estimate (log intensity, higher = more binding, comparable within an allelic series), the binding signal (NKX2-6 [3]) was 9.41 upbm affinity estimate (log intensity, higher = more binding, comparable within an allelic series) and the binding signal (HOXC10 [2]) was 10.1 upbm affinity estimate (log intensity, higher = more binding, comparable within an allelic series). For the same sequence, the binding signal (NKX2-6 [4]) was 9.36 upbm affinity estimate (log intensity, higher = more binding, comparable within an allelic series).

GCTCCCGA was tested, and the binding signal (HOXC10 [1]) was 9.93 upbm affinity estimate (log intensity, higher = more binding, comparable within an allelic series) and the binding signal (HOXC10 [2]) was 10.1 upbm affinity estimate (log intensity, higher = more binding, comparable within an allelic series).

AAAGATAT was tested, and the binding signal (HOXC10 [1]) was 10.9 upbm affinity estimate (log intensity, higher = more binding, comparable within an allelic series), the binding signal (HOXD13 [6]) was 10.8 upbm affinity estimate (log intensity, higher = more binding, comparable within an allelic series) and the binding signal (HOXD13 [7]) was 10.9 upbm affinity estimate (log intensity, higher = more binding, comparable within an allelic series).

In the case of AGGGCCAG, the binding signal (HOXC10 [1]) is reported as 9.98 upbm affinity estimate (log intensity, higher = more binding, comparable within an allelic series) and the binding signal (HOXC10 [2]) is reported as 10 upbm affinity estimate (log intensity, higher = more binding, comparable within an allelic series).

For GAGCTGCC, the binding signal (HOXC10 [1]) was 9.9 upbm affinity estimate (log intensity, higher = more binding, comparable within an allelic series) and the binding signal (HOXC10 [2]) was 9.88 upbm affinity estimate (log intensity, higher = more binding, comparable within an allelic series).

In the case of ACATAAGT, the binding signal (HOXC10 [1]) is reported as 10.9 upbm affinity estimate (log intensity, higher = more binding, comparable within an allelic series), the binding signal (PITX2) is reported as 9.71 upbm affinity estimate (log intensity, higher = more binding, comparable within an allelic series) and the binding signal (HOXC10 [2]) is reported as 10.8 upbm affinity estimate (log intensity, higher = more binding, comparable within an allelic series).

In the case of CAGCGCCC, the binding signal (HOXC10 [1]) is reported as 9.88 upbm affinity estimate (log intensity, higher = more binding, comparable within an allelic series) and the binding signal (HOXC10 [2]) is reported as 9.95 upbm affinity estimate (log intensity, higher = more binding, comparable within an allelic series).

In the case of CGCCAGCG, the binding signal (HOXC10 [1]) is reported as 10 upbm affinity estimate (log intensity, higher = more binding, comparable within an allelic series) and the binding signal (HOXC10 [2]) is reported as 9.94 upbm affinity estimate (log intensity, higher = more binding, comparable within an allelic series).

In the case of ACGCGAGC, the binding signal (HOXC10 [1]) is reported as 10.1 upbm affinity estimate (log intensity, higher = more binding, comparable within an allelic series) and the binding signal (HOXC10 [2]) is reported as 10.1 upbm affinity estimate (log intensity, higher = more binding, comparable within an allelic series).

CGCCCCGA was tested, and the binding signal (HOXC10 [1]) was 10.1 upbm affinity estimate (log intensity, higher = more binding, comparable within an allelic series) and the binding signal (HOXC10 [2]) was 9.97 upbm affinity estimate (log intensity, higher = more binding, comparable within an allelic series).

With ACGAAGCT the binding signal (HOXC10 [1]) was 10 upbm affinity estimate (log intensity, higher = more binding, comparable within an allelic series) and the binding signal (HOXC10 [2]) was 10.1 upbm affinity estimate (log intensity, higher = more binding, comparable within an allelic series).

AGCTCTGC was tested, and the binding signal (HOXC10 [1]) was 9.99 upbm affinity estimate (log intensity, higher = more binding, comparable within an allelic series) and the binding signal (HOXC10 [2]) was 9.97 upbm affinity estimate (log intensity, higher = more binding, comparable within an allelic series).

In the case of TTGGCCAA, the binding signal (HOXC10 [1]) is reported as 9.97 upbm affinity estimate (log intensity, higher = more binding, comparable within an allelic series) and the binding signal (HOXC10 [2]) is reported as 9.93 upbm affinity estimate (log intensity, higher = more binding, comparable within an allelic series).

For ATAAAAAG, the binding signal (HOXC10 [1]) was 12.1 upbm affinity estimate (log intensity, higher = more binding, comparable within an allelic series) and the binding signal (HOXC10 [2]) was 11.5 upbm affinity estimate (log intensity, higher = more binding, comparable within an allelic series).

In the case of GAAGCTCC, the binding signal (HOXC10 [1]) is reported as 10.1 upbm affinity estimate (log intensity, higher = more binding, comparable within an allelic series) and the binding signal (HOXC10 [2]) is reported as 10.1 upbm affinity estimate (log intensity, higher = more binding, comparable within an allelic series).

In the case of CCGACTCG, the binding signal (HOXC10 [1]) is reported as 10.1 upbm affinity estimate (log intensity, higher = more binding, comparable within an allelic series) and the binding signal (HOXC10 [2]) is reported as 10.1 upbm affinity estimate (log intensity, higher = more binding, comparable within an allelic series).

With AATGCTAT the binding signal (HOXC10 [1]) was 11 upbm affinity estimate (log intensity, higher = more binding, comparable within an allelic series) and the binding signal (HOXC10 [2]) was 10.9 upbm affinity estimate (log intensity, higher = more binding, comparable within an allelic series).

For GGCGCAAA, the binding signal (HOXC10 [1]) was 10.1 upbm affinity estimate (log intensity, higher = more binding, comparable within an allelic series) and the binding signal (HOXC10 [2]) was 10.1 upbm affinity estimate (log intensity, higher = more binding, comparable within an allelic series).

In the case of AGATAATG, the binding signal (HOXC10 [1]) is reported as 11.3 upbm affinity estimate (log intensity, higher = more binding, comparable within an allelic series) and the binding signal (HOXC10 [2]) is reported as 11.2 upbm affinity estimate (log intensity, higher = more binding, comparable within an allelic series).

ATTACAGG was tested, and the binding signal (HOXC10 [1]) was 11.1 upbm affinity estimate (log intensity, higher = more binding, comparable within an allelic series) and the binding signal (HOXC10 [2]) was 10.9 upbm affinity estimate (log intensity, higher = more binding, comparable within an allelic series).
